JMJD2A Tudor inh: blocks the human JMJD2A Tudor domain. O75164. AlphaScreen JMJD2A-Tudor / H3K4me3 peptide binding. Potency, µM (series often up to 114 µM), for the others: at the top dose activity change, negative = inhibition, hits mostly inhibitors. actives 4.4% (n = 390,000). AID 504339; note: % is set by controls: 0 for no effect and ±100 for the full control effect; nearly all actives have a fitted effect of over 50% in size
BAZ2B inh: blocks human BAZ2B | Q9UIF8 | AlphaScreen BAZ2B-H3K14Ac peptide displacement | Potency, µM (top dose mostly 114 µM), for inactives: top-dose activity change, negative = inhibition, hits mostly inhibitors | actives 4.4% (n = 360,000) | AID 504333; note: % is set by controls: 0 for no effect and ±100 for the full control effect; nearly all actives have a fitted effect of over 60% in size
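In this displacement format the biotinylated H3(5-23) peptide acetylated at Lys14 serves as ligand at 50 nM, with BAZ2B at 50 nM in PBS pH 7.4 containing 0.01% Tween-20. Donor and acceptor beads are 10 ug/mL final.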
HP1b binding inh: inhibitors of HP1-beta chromodomain binding to methylated histone tails; AlphaScreen HP1-beta / biotin-H3K9me3 peptide binding; P83916; Potency, µM (titrated, usually from 114 µM), inactives show at the top dose activity change, negative = inhibition, most hits filed as inhibitors; AID 540317; actives 0.56% (n = 390,000); note: nearly all actives have a fitted effect of over 70% in size
Target sequence (P83916 whole entry, looked up): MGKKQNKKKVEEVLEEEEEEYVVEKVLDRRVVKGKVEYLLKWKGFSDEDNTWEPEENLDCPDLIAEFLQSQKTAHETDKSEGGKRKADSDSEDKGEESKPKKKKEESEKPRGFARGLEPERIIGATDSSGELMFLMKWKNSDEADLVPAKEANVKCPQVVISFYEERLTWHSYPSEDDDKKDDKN
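AlphaScreen: HP1-beta (50 nM) preformed 30 min with biotin-H3(1-18)K9me3 peptide (50 nM) in PBS pH 7.4, 0.01% Tween-20. Compound added for 30 min at RT, then streptavidin donor/nickel chelate acceptor beads (10 ug/mL) for 30 min.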
12-LOX inh: blocks human arachidonate 12S-lipoxygenase; purified 12hLO, xylenol orange hydroperoxide absorbance; AID 1671190; actives 1.1% (n = 580,000); Potency, µM (titrated, usually from 108 µM), inactives show top-dose activity change, negative = inhibition, usual class: inhibitors; note: % is set by controls: 0 for no effect and ±100 for the full control effect
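Purified human 12hLO at 150 nM in 25 mM Hepes, 0.01% Triton X-100, pH 7.0, preincubated 15 min at room temperature with compound. Reaction started with 40 uM arachidonic acid, 30 min at room temperature. Hydroperoxide measured by Fe-xylenol orange, 573/405 nm absorbance ratio.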
G9a inh: blocks human histone lysine methyltransferase G9a; actives 8.8% (n = 350,000); Q96KQ7; G9a H3K9 monomethylation, AlphaScreen, 2 h; Potency, µM (top dose mostly 102 µM), without a hit: top-dose activity, negative = inhibition, hits mostly inhibitors; note: % is set by controls: 0 for no effect and ±100 for the full control effect; nearly all actives have a fitted effect of over 75% in size
Target sequence (Q96KQ7 913-1193 limits assumed): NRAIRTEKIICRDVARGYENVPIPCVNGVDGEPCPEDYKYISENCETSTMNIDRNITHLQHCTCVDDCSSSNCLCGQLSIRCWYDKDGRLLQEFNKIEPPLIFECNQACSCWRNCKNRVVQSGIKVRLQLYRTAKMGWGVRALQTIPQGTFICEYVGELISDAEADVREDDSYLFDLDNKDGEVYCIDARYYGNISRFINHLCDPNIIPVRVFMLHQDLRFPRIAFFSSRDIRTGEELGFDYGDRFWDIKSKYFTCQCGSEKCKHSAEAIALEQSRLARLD
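AlphaScreen read-out: biotin-H3K9 peptide (500 nM) methylation by 20 nM enzyme with 20 uM SAM, 2 h at room temperature after 15 min compound preincubation; anti-monomethyl H3K9 antibody plus donor/acceptor beads, 10 min dark.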
Sfp inh: Sfp phosphopantetheinyl transferase inhibition; Q9F4F7; Biochemical Sfp PPTase activity, qHTS; Potency, µM, for inactives: largest response in the series, negative = inhibition, hits mostly inhibitors; actives 3.5% (n = 310,000); AID 1490;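 note: the enzyme is Sfp with the accession as filed and its product quenches rhodamine fluorescence; 0% = enzyme reaction without inhibitor and -100% = no enzyme wells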
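Buffer: 50 mM Hepes-Na pH 7.6, 10 mM MgCl2, 0.01% Nonidet P-40, 0.01% BSA. Enzyme 15 nM, pre-exposed to compound 15 min; substrates then added and fluorescence change tracked over 30 min.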
Active calls of the source: *; ? = inconclusive; . = no result shown; [ ] = dose if it differs, or a comment. Hits are enriched below; roughly 8.7% of the tested compounds scored in any of these assays. Calls come from the whole dose curve; as a rule, active = well fitted curve in the direction sought with a large enough effect; inconclusive = small, poorly fitted or top-dose-only effect, or another doubt; inactive = no such curve, though single readings can be large; an effect the other way counts as inactive or inconclusive. Potency is the fitted concentration of half-maximal effect.

SMILES	JMJD2A Tudor inh	BAZ2B inh	HP1b binding inh	12-LOX inh	G9a inh	Sfp inh
Cc1ccc(-c2cc(C(=O)Nc3nnc(C4CC4)s3)c3ccccc3n2)o1	.	.	.	7.94µM*	.	.
Cc1ccc(S(=O)(=O)N(C)c2ccc(C(=O)NCc3ccccc3F)cc2)cc1	-3.7%	-1.3%	25.3%	?	50.1µM*	.
COc1cccc(N2CCN(C(=O)c3cn4ccnc(-c5ccccc5)c4n3)CC2)c1	.	.	.	-6.3%	.	.
Cc1ccc(S(=O)(=O)N2CCN(CC(=O)NC(=O)NC(C)(C)C)CC2)cc1C	.	.	.	0.2%	.	.
CC(=O)Nc1ccc(CN2CCCCCCC2)cc1	3.16µM*	?	?	?	-44.4%[59 µM]	13.3%
CCCS(=O)(=O)NCC(=O)N1CCCCCNC(=O)CC1c1ccccc1 (centres undefined)	.	.	.	0.2%	.	.
CCOC(=O)c1c(NC(=O)c2ccc(C)cc2)sc2c1CC(C)(C)OC2	51.3%	59.1%	25.6%	-16.7%	15.8%[12.7 µM]	25.1µM*
CN(C)C(CNC(=O)c1ccc(C2SCCS2)cc1)c1ccccc1 (centres undefined)	?	-23.1%	-12.1%	2.3%	50.1µM*	4.3%
Cc1ccc(C(=O)NNC(=O)Cc2nc3nc(C)cc(C)n3n2)cc1	8.2%	1.1%	30.2%	1.0%	.	-12.0%
Cn1ccnc1SCC(=O)Nc1cccc2ccccc12	-14.2%	-30.1%	22.8%	0.0%	-2.7%[12.7 µM]	2.5%
CCc1nc(C)ccc1OCC(=O)N1CCCn2nc(C(C)O)cc2C1 (centres undefined)	.	.	.	41.9%	.	.
C=CCc1cc(OC)ccc1OCCOCCC(C(=O)OCC)C(=O)OCC	46.9%	34.5%	134.2%	-24.5%	65.4%[59 µM]	22.9%
CC(C)n1cc(CN2CCC3(CC2)CC(C(=O)N2CCOCC2)N(C)C3)c2ccccc21 (centres undefined)	.	.	.	56.5%	.	.
COc1ccccc1N1CCN(C(=O)c2cc(-c3ccccc3)on2)CC1	-14.3%	-14.9%	23.9%	5.5%	16.1%[59 µM]	14.1%
COc1ccc(/C=C2/SC(=S)N(CCCC(=O)Nc3cccc(O)c3)C2=O)cc1	?	?	?	-22.1%	?	-0.2%
O=C(NCc1ccccc1Cl)c1cccc(C(F)(F)F)c1	17.1%	19.8%	41.5%	2.2%	44.7µM*	-3.2%
Cc1cccc(NC(=O)CSc2cccc3cccnc23)c1	-15.9%	-3.8%	20.8%	?	16.3%	-9.2%
COc1ccc(-c2nn(-c3ccccc3)cc2C(=O)NC(=S)NNC(=O)c2ccncc2)cc1	?	-15.5%	?	31.6µM*	31.6µM*	12.8%
CC1CCC(C(C)C)C(OCC(O)C[N+]2(C)CCCCC2)C1 (centres undefined)	-11.1%	-28.6%	?	0.0%	50.1µM*	-3.9%
CCc1ccc(S(=O)(=O)N/N=C(/C)c2ccncc2)cc1	-15.2%	-5.0%	55.3%	?	39.8µM*	7.3%
Cc1cc(C)cc(-n2ccnc2SCC(=O)Nc2cccc3ccccc23)c1	22.4µM*	7.08µM*	?	-19.8%	12.6µM*	.
CCOC(=O)c1cc(-c2cccs2)nc2c1c(C)nn2-c1ccccn1	-4.5%	7.3%	59.0%	-21.9%	32.8%	?
CCN(CC)S(=O)(=O)c1ccc(N=Nc2cc(C)cc(Br)c2O)cc1	?	.	?	466.5%	.	.
O=C(NCc1ccc(Cl)cc1)c1cccc(S(=O)(=O)N2CCCC2)c1	-8.4%	4.7%	79.2%	102.2%	-50.6%[59 µM]	.
CCN(CC)S(=O)(=O)c1ccc(C)c(NC(=O)CNCc2ccccc2OC)c1	11.2µM*	21.6%	-22.4%	12.9%	25.1µM*	?
COCCn1c(SCC(=O)Nc2ccc3c(c2)OCCO3)nnc1C(C)C	-20.4%	-1.0%	21.2%	-4.2%	13.9%	17.7%
O=C(COc1ccccc1Cl)c1ccc2ccccc2c1	.	.	.	-25.6%	.	.
Cc1ccc(CNC(=O)CN2NS(=O)(=O)c3ccccc3C2=O)cc1	.	.	.	20µM*	.	.
COc1ccc(NC(=O)Cc2c[nH]c3ncc(-c4ccccc4)cc23)cn1	.	.	.	20.1%[176 µM]	.	.
O=c1c2ccccc2sn1-c1ccc(Cl)c(S(=O)(=O)N2CCOCC2)c1	14.1µM*	.	?	.	.	.

Compound activity deposited in PubChem by National Center for Advancing Translational Sciences (NCATS).
